Experimental data reported in PubChem BioAssay AID890 (National Center for Advancing Translational Sciences (NCATS), 2007).
Calls of active or inactive are those of the source. Calls come from the whole dose curve; as a rule, active = well fitted activation curve with a large enough effect; inactive = flat fitted curve, though single readings scatter.

Assay: Confirmation Concentration-Response Assay for Epigenetic Modulators
Details: murine C127i cells, silenced GFP reporter derepression, imaging
Excerpt: NIH Molecular Libraries Screening Centers Network [MLSCN] NIH Chemical Genomics Center [NCGC] MLSCN Grant: 1 X01 MH079860-01 Assay Provider: Elisabeth D. Martinez, University of Texas SW Medical Center NCGC Assay Overview: The Locus Derepression assay detects the derepression of a GFP reporter that is stably integrated in a region of the genome of murine c127i mammary cells that is presumably silenced. GFP transcription in this construct is controlled by a CMV promoter, which normally is strong and constitutively active. However, this line was selected for lack of constitutive expression of the GFP protein. GFP production can be induced by incubating the cells with histone deacetylase or DNA methyltransferase inhibitors. Compounds that cause derepression of the locus to express GFP are identified by enumerating GFP positive cells using a laser-scanning microplate cytometer.
NCGC Assay Protocol Summary: Two hundred and fifty cells in 5 uL per well were dispensed into black, clear-bottom 1536-well plates. Twenty-three nL compound was transferred to the assay plate and cells were incubated 30 hours at 37 C. […]

## CN1CSC(=S)N(C)C1
  Potency: 7.95 µM (active)
